The antibiotic and cytotoxicity screens of Wong et al. (2023)
Hit rate of the full screen: of about 39,000 compounds, about 3,300 (8.5%) were called active. Only a selection was taken, and actives are over-represented in it overall.

tested on: HepG2; assay: cytotoxicity call (relative viability < 0.9); settings: 10 µM

**Q.** For C[C@H](CO)N1C[C@H](C)[C@@H](CN(C)C(=O)Cc2ccccc2)OCCCC[C@H](C)Oc2ccc(NC(=O)Cc3ccccc3)cc2C1=O, which cytotoxicity call is on record?
**A.** inactive

**Q.** Which cytotoxicity call does the source give for CC/1=C(CCC(=O)O)/C/2=C/c3[nH]c(c(c3CCC(=O)O)C)/C=C/3\N=C(/C=C/4\N=C(\C=C1/N2)C(=C4C)C=C)C(=C3C)C=C here?
**A.** active

**Q.** For O=C(C[C@H]1C=C[C@H](NC(=O)Cc2ccccn2)[C@@H](CO)O1)NCCc1ccncc1, which cytotoxicity call is on record?
**A.** inactive

**Q.** O=C(O)C=Cc1ccc(Cn2ccnc2)cc1 was tested. Which cytotoxicity call did it give?
**A.** active

**Q.** Which cytotoxicity call does the source give for C[C@@H]1CN([C@@H](C)CO)C(=O)c2cc(NC(=O)Nc3ccc(F)cc3)ccc2O[C@@H](C)CCCCO[C@@H]1CN(C)S(=O)(=O)c1ccc(F)cc1 here?
**A.** inactive

**Q.** C[C@@H]1CN([C@H](C)CO)S(=O)(=O)c2ccc(-c3cncnc3)cc2O[C@H]1CN(C)C(=O)NC1CCCC1 was tested. Which cytotoxicity call did it give?
**A.** inactive

**Q.** COc1ccc(NC(=O)Nc2cccc3c2O[C@@H](CN(C)Cc2ccc(Cl)c(Cl)c2)[C@H](C)CN([C@@H](C)CO)C3=O)cc1 was tested. Which cytotoxicity call did it give?
**A.** inactive

**Q.** O=Cc1ccc[nH]1 was tested. Which cytotoxicity call did it give?
**A.** inactive

**Q.** Which cytotoxicity call does the source give for O=C(NC1CC1)c1n[nH]c(=O)c2ccccc12 here?
**A.** inactive

**Q.** With O=C(CCCCCCC(=O)N/N=C/[C@@H](O)[C@H](O)[C@H](O)CO)NO as the compound, how does the cytotoxicity call read?
**A.** inactive

**Q.** O=C(N/N=C/[C@@H](O)[C@H](O)[C@H](O)CO)c1ccccc1O was tested. Which cytotoxicity call did it give?
**A.** inactive

**Q.** With Cc1ccc(S(=O)(=O)Nc2ccc3c(c2)C(=O)N([C@@H](C)CO)C[C@@H](C)[C@H](CN(C)Cc2ccc(C(F)(F)F)cc2)OCCCC[C@H](C)O3)cc1 as the compound, how does the cytotoxicity call read?
**A.** active

**Q.** For C/C=C/c1ccc2c(c1)O[C@H](CN(C)S(=O)(=O)c1ccc(F)cc1)[C@H](C)CN([C@H](C)CO)S2(=O)=O, which cytotoxicity call is on record?
**A.** inactive

**Q.** For CC(C)(C)NC[C@@]1(CO)SC(N)=NC1=O, which cytotoxicity call is on record?
**A.** inactive

**Q.** For COCC(=O)Nc1ccc2c(c1)C(=O)N(C)C[C@H](OC)[C@@H](C)CN(Cc1ccccc1OC)[C@@H](C)CO2, which cytotoxicity call is on record?
**A.** inactive

**Q.** Which cytotoxicity call does the source give for C/C=C/c1ccc2c(c1)O[C@H](CN(C)S(=O)(=O)c1ccccc1OC)[C@H](C)CN([C@H](C)CO)S2(=O)=O here?
**A.** inactive

**Q.** Which cytotoxicity call does the source give for COCC(=O)N1[C@@H]2c3ccc(C4=CCCC4)c(=O)n3C[C@@H]2[C@@H](CO)[C@@H]1C(=O)N1CCN(C)CC1 here?
**A.** inactive

**Q.** With C[C@@H]1CN([C@H](C)CO)C(=O)c2cc(NS(=O)(=O)c3cn(C)cn3)ccc2O[C@@H]1CN(C)C(=O)Nc1ccc(F)cc1 as the compound, how does the cytotoxicity call read?
**A.** inactive

**Q.** With COCC(=O)N1CC[C@]2(CC1)CN([C@H](CO)c1c2c2ccc(cc2n1C)OC)C(=O)Cc1ccccc1 as the compound, how does the cytotoxicity call read?
**A.** active

**Q.** How did the cytotoxicity call turn out when O=C(Nc1cccc2cccnc12)[C@@H]1[C@H](c2ccc(Br)cc2)CC(=O)N1C(=O)OCc1ccccc1 was run?
**A.** inactive

**Q.** With C[C@@H]1CCCCO[C@@H](CN(C)Cc2ccc(C(F)(F)F)cc2)[C@H](C)CN([C@H](C)CO)C(=O)c2cc(NC(=O)CCCN(C)C)ccc2O1 as the compound, how does the cytotoxicity call read?
**A.** inactive

**Q.** With Cc1ccc(S(=O)(=O)N(C)C[C@H]2OCCCC[C@@H](C)Oc3ccc(NC(=O)NC4CCCCC4)cc3C(=O)N([C@H](C)CO)C[C@H]2C)cc1 as the compound, how does the cytotoxicity call read?
**A.** active

**Q.** C[C@H]1CN([C@@H](C)CO)C(=O)c2cccc(NC(=O)Nc3cccc4ccccc34)c2O[C@H]1CN(C)C(=O)Nc1ccc(C(F)(F)F)cc1 was tested. Which cytotoxicity call did it give?
**A.** active

**Q.** COc1ccc(NC(=O)Nc2cccc3c2O[C@H](CN(C)Cc2ccc(C(F)(F)F)cc2)[C@@H](C)CN([C@@H](C)CO)C3=O)cc1 was tested. Which cytotoxicity call did it give?
**A.** inactive

**Q.** With CCc1nc2ccccc2c(N)c1C as the compound, how does the cytotoxicity call read?
**A.** inactive

**Q.** Which cytotoxicity call does the source give for CCCCCN1CC=C[C@@]23O[C@@H]4C=CCOC(=O)[C@@H]4[C@H]2C(=O)N(CCCO)[C@@H]3C1=O here?
**A.** inactive

**Q.** With C[C@H]1CN([C@@H](C)CO)C(=O)c2cccc(NC(=O)c3nc4ccccc4s3)c2O[C@H]1CN(C)Cc1ccc(C(=O)Nc2ccccc2N)cc1 as the compound, how does the cytotoxicity call read?
**A.** inactive

**Q.** C[C@@H]1CCCCO[C@@H](CN(C)CC2CCCCC2)[C@@H](C)CN([C@@H](C)CO)C(=O)c2cc(NC(=O)C3CCCCC3)ccc2O1 was tested. Which cytotoxicity call did it give?
**A.** active

**Q.** Which cytotoxicity call does the source give for COc1ccc(NC(=O)N(C)C[C@H]2Oc3ccc(NS(C)(=O)=O)cc3CC(=O)N([C@@H](C)CO)C[C@H]2C)cc1 here?
**A.** inactive

**Q.** How did the cytotoxicity call turn out when Cc1ccc(S(=O)(=O)Nc2ccc3c(c2)CC(=O)N([C@H](C)CO)C[C@H](C)[C@@H](CN(C)S(=O)(=O)c2cccs2)O3)cc1 was run?
**A.** inactive

**Q.** C[C@H]1O[C@@H](O[C@H]2[C@@H](O)C[C@H](O[C@H]3[C@@H](O)C[C@H](O[C@H]4CC[C@@]5(C)[C@H](CC[C@@H]6[C@@H]5C[C@@H](O)[C@]5(C)[C@@H](C7=CC(=O)OC7)CC[C@]65O)C4)O[C@@H]3C)O[C@@H]2C)C[C@H](O)[C@@H]1O was tested. Which cytotoxicity call did it give?
**A.** active

**Q.** With O=C(O)CNC(=O)C1CCC1 as the compound, how does the cytotoxicity call read?
**A.** inactive

**Q.** For Cn1cnc(-c2cc3nccc(Oc4ccc(NC(=S)NC(=O)Cc5ccccc5)cc4F)c3s2)c1, which cytotoxicity call is on record?
**A.** inactive

**Q.** How did the cytotoxicity call turn out when C[C@@H]1CN([C@@H](C)CO)C(=O)c2ccccc2-c2ccccc2CO[C@H]1CN(C)Cc1ccccc1C(F)(F)F was run?
**A.** inactive

**Q.** Which cytotoxicity call does the source give for CO[C@H]1CN(C)C(=O)c2cc(NC(=O)C3CC3)ccc2OC[C@H](C)N(C(=O)CN2CCOCC2)C[C@@H]1C here?
**A.** inactive

**Q.** Which cytotoxicity call does the source give for CC(C)[C@H](NC=O)C(=O)OC[C@H](O)[C@H](O)[C@H](O)[C@H](O)COC(=O)[C@H](NC=O)C(C)C here?
**A.** inactive

**Q.** Which cytotoxicity call does the source give for CC(C)C(=O)NS(=O)(=O)c1ccc(N)cc1 here?
**A.** inactive

**Q.** For CC(C)NC(=O)Nc1cccc2c1O[C@H](CN(C)Cc1ccc(Oc3ccccc3)cc1)[C@@H](C)CN([C@@H](C)CO)C2=O, which cytotoxicity call is on record?
**A.** active

**Q.** C[C@@H]1CN([C@@H](C)CO)C(=O)c2cc(NS(=O)(=O)c3cccs3)ccc2O[C@@H](C)CCCCO[C@@H]1CN(C)C(=O)Nc1ccc(C(F)(F)F)cc1 was tested. Which cytotoxicity call did it give?
**A.** inactive

**Q.** With Cc1cccc(S(=O)(=O)N2C[C@H](O)COC[C@@H]3O[C@@H](CC(=O)NCc4ccncn4)CC[C@H]32)c1 as the compound, how does the cytotoxicity call read?
**A.** inactive

**Q.** For C[C@H](CO)N1C[C@H](C)[C@H](CN(C)Cc2ccc3c(c2)OCO3)Oc2c(NS(C)(=O)=O)cccc2C1=O, which cytotoxicity call is on record?
**A.** inactive

**Q.** For O=C(C[C@@H]1CC[C@@H](NS(=O)(=O)c2ccccc2)[C@@H](CO)O1)NCc1ccncn1, which cytotoxicity call is on record?
**A.** inactive

**Q.** For COc1ccc(S(=O)(=O)Nc2cccc3c2O[C@@H](CN(C)Cc2ccc(Oc4ccccc4)cc2)[C@@H](C)CN([C@@H](C)CO)C3=O)cc1, which cytotoxicity call is on record?
**A.** inactive

**Q.** How did the cytotoxicity call turn out when CC(C)NC(=O)N(C)C[C@H]1Oc2ccc(NC(=O)Nc3ccc4c(c3)OCO4)cc2C(=O)N([C@H](C)CO)C[C@H]1C was run?
**A.** inactive

**Q.** With CCOC(=O)Cc1c(C)[nH]c(=O)[nH]c1=O as the compound, how does the cytotoxicity call read?
**A.** inactive

**Q.** For CC(C)NC(=O)Nc1ccc2c(c1)CC(=O)N([C@@H](C)CO)C[C@H](C)[C@H](CN(C)S(=O)(=O)c1ccc(F)cc1)O2, which cytotoxicity call is on record?
**A.** inactive

**Q.** With C[C@@H]1CN([C@H](C)CO)C(=O)CCCn2nncc2CO[C@H]1CN(C)C(=O)Nc1ccc(C(C)(C)C)cc1 as the compound, how does the cytotoxicity call read?
**A.** inactive

**Q.** For Cc1ccc(S(=O)(=O)N(C)C[C@@H]2Oc3cc(C#Cc4ccncc4)ccc3S(=O)(=O)N([C@H](C)CO)C[C@H]2C)cc1, which cytotoxicity call is on record?
**A.** active

**Q.** C[C@@H]1CCCCO[C@H](CN(C)C(=O)Nc2ccccc2)[C@@H](C)CN([C@H](C)CO)C(=O)c2cc(NC(=O)Nc3cccc4ccccc34)ccc2O1 was tested. Which cytotoxicity call did it give?
**A.** inactive
